From PubChem BioAssay AID893 (National Center for Advancing Translational Sciences (NCATS), 2007)
Values joined by “and” are separate entries in the source; they are usually repeats but may differ in a detail not shown here. Identical values can stand only once. The campaign covered roughly 75,000 compounds. About 5,700 (7.6%) were called active. Another 7% or so got no clear call; they are omitted. What follows is part of a selection rich in actives, with near analogues and random picks from the rest. A call without a number means that no potency is given here. Values without a mark were called inactive. Calls come from the whole dose curve; as a rule, active = well fitted inhibition curve with a large enough effect; inconclusive = small, poorly fitted or top-dose-only effect; inactive = no such curve, though single readings can be large or run the other way.
Note: nearly all actives have a fitted effect of over 70% in size.
Potency is the fitted concentration of half-maximal effect.

What follows are compounds tested against 3-hydroxyacyl-CoA dehydrogenase type-2 (Homo sapiens) (UniProt Q99714) (assay: qHTS Assay for Inhibitors of HSD17B4, hydroxysteroid (17-beta) dehydrogenase 4). Conditions: recombinant HSD17B10, NADH fluorescence kinetic; series mostly up to 57.1 µM.
Text: Assay Overview: NIH Molecular Libraries Screening Centers Network [MLSCN] NIH Chemical Genomics Center [NCGC] Structural Genomics Consortium [SGC] Grant number: None HADH2: Hydroxyacyl-Coenzyme A dehydrogenase, type II, was supplied by researchers at the Structural Genomics Consortium, Oxford University lab (PI Udo Oppermann). The mitochondrial enzyme 17-hydroxysteroid dehydrogenase type 10 (HSD17-10) previously classified as type II hydroxyacyl-CoA dehydrogenase (HADH2) catalyzes the NAD+ dependent oxidation of a variety of substrates including acyl-CoAs, androgens and neurosteroids as well as bile acids(Shafqat N, Marschall HU, Filling C, et al. Biochemical Journal. 2003;376(Pt 1):49-60). […] The enzyme was produced by E.coli fermentation as His-tagged recombinant for the purpose of X-ray structure determination, and had been mass-spectrometry characterized. Inhibition of HADH2 activity was screened by utilizing beta-hydroxybutyryl coenzyme A as an electron donor and NAD+ as an electron acceptor/cofactor. An increase in the fluorescence intensity due to conversion of NAD+ to NADH was used to measure the enzyme activity.
Assay Protocol: Buffer: 100 mM Tris-HCl pH 9.0, containing 0.01 % Tween-20. Reagents/Controls: Buffer in columns 3 and 4 as negative control (no enzyme). Substrate/cofactor solution: 1 mM NAD+ and 90 uM beta-hydroxybutyryl coenzyme A (Sigma-Aldrich, St. Louis, MO) final concentrations dispensed throughout the plate. Enzyme: 20 nM HADH2 final concentration in columns 1, 2, 5-48. Column 1 is neutral (100% activity). Column 2 contained titration of apomorphine (Sigma-Aldrich, A 4393, PubChem CID 2215, top concentration 500 uM, then 1:2 dilution in duplicate) Assay Steps: Three uL of enzyme were dispensed to 1536-well Greiner black solid bottom plates. Compounds and controls (23 nL) were transferred via Kalypsys PinTool. The plates were incubated for 15 min at room temperature, and then 1 uL of substrate/cofactor solution was added to start the reaction. The plates were immediately transferred to and read every 30 seconds for 4 min on ViewLux High-throughput CCD imager (Perkin-Elmer) using 360 nm excitation and 450 nm emission fluorescence protocol. The fluorescence intensity difference between the last and the first time points was used to compute reaction progress.
For CC1CCN(Cc2nc3c(c(=O)n(C)c(=O)n3C)n2CCc2ccccc2)CC1, the Potency was “inactive”. For CCCC(C(=O)NCc1ccco1)N(C(=O)CNS(=O)(=O)c1ccccc1)C1CCCC1 (configuration not stated), the Potency was “inactive”. CCOC(=O)C1CCN(C(=O)c2oc3ccc(S(=O)(=O)N4CCCCCC4)cc3c2C)CC1 was tested, and the Potency was “inactive”. In the case of CC1(C)OC2CC(=O)OC[C@@]23C1CC(=O)[C@]1(C)C3CC[C@@]2(C)C(c3ccoc3)OC(=O)C3O[C@@]321 (some centres not stated), the Potency is reported as “inactive”. CCOC(=O)c1nc(-c2ccc3c(c2)OCO3)[nH]c1C was tested, and the Potency was 20 µM (active). COc1cc(NC(=O)N2CCOCC2)cc(OC)c1 was tested, and the Potency was “inactive”. With CC(=O)Nc1nc(C)c(Cc2ccccc2)c(=O)[nH]1 the Potency was “inactive”. CCOC(=O)c1cn(CC(=O)Nc2ccc(C(C)C)cc2)nn1 was tested, and the Potency was “inactive”. In the case of CN1CCC(CNC(=O)c2ccc(-n3c(=O)c(=O)[nH]c4ccccc43)cc2)CC1, the Potency is reported as “inactive”. In the case of N#Cc1nc(Cc2ccccc2)oc1NCCc1ccccc1, the Potency is reported as “inactive”. COc1cc(C2C(C(=O)c3ccc(C)o3)=C(O)C(=O)N2Cc2cccnc2)ccc1O (configuration not stated) was tested, and the Potency was “inactive”. In the case of CCOC(=O)c1cc(-c2nnc(-c3cc(OC)c(OC)c(OC)c3)o2)c(C)nc1C, the Potency is reported as 31.6 µM (active). CCOC(=O)c1cnc(SCC(=O)NCc2ccco2)nc1N was tested, and the Potency was “inactive”. O=C(O)c1ccc(Cl)c(S(=O)(=O)Nc2ccccc2Cl)c1 was tested, and the Potency was “inactive”. In the case of CCc1ccc(Nc2ncc3c(n2)CC(c2ccco2)CC3=O)cc1 (configuration not stated), the Potency is reported as 20 µM (active). With COC(=O)c1ccc(C2C3=C(Nc4nnnn42)c2ccccc2OC3)cc1 (configuration not stated) the Potency was 25.1 µM (active). In the case of CCOC(=O)CSc1nnc(CNc2nc(-c3ccccc3)cs2)n1C, the Potency is reported as “inactive”. COc1ccc(/C=C/NC(=O)Cc2ccc(OC)c(OC)c2)cc1 was tested, and the activity change, negative = inhibition was -1.94% [at 11.4 µM] and 1.41% [at 11.4 µM]. With CCN1C(=O)CS/C1=N\c1nccs1 the Potency was “inactive”. In the case of O=C(COc1ccc2c3c(c(=O)oc2c1)CCC3)NC1CCCCC1, the Potency is reported as 31.6 µM (active). COC(=O)c1ccc(NC(=O)CSc2nnc(Cc3cccn3C)n2-c2ccc(F)cc2)cc1 was tested, and the Potency was “inactive”. In the case of O=C(COC(=O)c1ccc(Oc2ccccc2)cc1)Nc1nnc(-c2ccccc2)o1, the Potency is reported as “inactive”. CCOC(=O)c1nc(N)sc1C(=O)OCC was tested, and the Potency was “inactive”. In the case of O=C(Nc1ccncc1)c1c(F)cccc1F, the Potency is reported as “inactive”. With C=CCSc1nnc(Cn2c(=O)sc3ccccc32)n1C the Potency was “inactive”. Cc1ccc2oc(=O)ccc2c1 was tested, and the Potency was “inactive”. In the case of COCCCNC(=O)COc1cc(C)c(Cl)c(C)c1, the Potency is reported as “inactive”. With CN(CCCNC(=O)CN1C(=O)CC(C)(C)S(=O)(=O)c2ccccc21)C1CCCCC1 the Potency was “inactive”. With Nc1ncnc2c1ncn2C1CC(O)C(CO)O1 (configuration not stated) the Potency was “inactive”. With CCOc1nc(OCC)nc(-n2cc(-c3ccccc3)nn2)n1 the Potency was “inactive”. In the case of Cn1c(-c2ccc(C(=O)c3ccccc3)s2)nc2ccccc21, the Potency is reported as 25.1 µM (active). With Cc1ccc(S(=O)(=O)NCC(=O)N(CC(=O)NC2CCCCC2)Cc2ccco2)cc1 the Potency was “inactive”. For CCOC(=O)N1CCN(C(=O)CSc2ccc(Cl)cc2)CC1, the Potency was “inactive”. For COc1ccc(-c2ccnc(SCC(=O)N3CCOCC3)n2)cc1, the Potency was 25.1 µM (active). In the case of O=C(Nc1nc(-c2ccc3c(c2)OCO3)cs1)c1ccncc1, the Potency is reported as “inactive”. O=C(CN1CCOCC1)N1CCCc2c1c(=O)oc1ccc(OCc3ccccc3)cc21 was tested, and the Potency was 31.6 µM (active). For c1ccc(-n2ncc(-c3nn[nH]n3)n2)cc1, the Potency was 31.6 µM (active). In the case of COc1ccc(C(CC(=O)O)NC(=O)Cc2ccccc2)cc1 (configuration not stated), the Potency is reported as “inactive”. O=C(O)Cc1ccc(NC(=O)c2cccs2)cc1 was tested, and the Potency was “inactive”. In the case of CN1CCN(c2ncncc2-c2ccc(C(=O)N(C)C)cc2)CC1, the Potency is reported as “inactive”. Clc1ccc(CSc2nnc([C@@H]3CCCN3)o2)cc1 was tested, and the Potency was “inactive”. In the case of CC1(C)OC2CO[C@]3(COS(N)(=O)=O)OC(C)(C)OC3C2O1 (some centres not stated), the Potency is reported as “inactive”. In the case of CCCn1c(SCC(=O)N2CCc3ccccc32)nnc1-c1ccncc1, the Potency is reported as “inactive”. O=C(O)c1ccc(C(=O)O)c2c(C(=O)O)ccc(C(=O)O)c12 gave an activity change, negative = inhibition of -1.54% [at 11.4 µM]. With Cc1nc2c(c(=O)n1Cc1ccco1)c1nc3ccccc3nc1n2Cc1ccccc1 the Potency was 25.1 µM (active). COC(=O)[C@@]1(Cc2ccccc2)[C@H]2c3cc(C(=O)N4CCCC4)n(Cc4ccc(C)o4)c3C[C@H]2CN1C(=O)c1ccccc1 was tested, and the Potency was “inactive”. With CCN1CCN(Cc2nc3c(c(=O)n(C)c(=O)n3C)n2CC(=O)c2ccccc2)CC1 the Potency was 25.1 µM (active). COc1ccc(S(=O)(=O)N(CCCN2CCCC2=O)Cc2cc3c(C)ccc(C)c3[nH]c2=O)cc1 was tested, and the Potency was “inactive”. In the case of CC(=O)OC1CCC2(O)CC1(C)CCC1C2CC1(C)C (configuration not stated), the Potency is reported as “inactive”. In the case of COc1ccccc1-n1c(CNC(=O)c2ccccc2)nnc1SCC(=O)Nc1nnc(C)s1, the Potency is reported as “inactive”. With Cc1cc(Nc2cccc(F)c2)n2ncnc2n1 the Potency was “inactive”. For O=C(NCCCN1CCN(C2CCCCC2)CC1)Nc1ccccc1C(F)(F)F, the Potency was “inactive”.
